Results taken from publication PMC12136788.
Changes are numbered by the printed parent chain. The full ranking holds about 24,000 sequences; the median of “enrichment r” is about 0.99, and the highest 2% start at about 3.7. A selection follows.

T1: UNK ZnF1-3 (human, UniProt Q9C0B0 31-174)
T1 sequence: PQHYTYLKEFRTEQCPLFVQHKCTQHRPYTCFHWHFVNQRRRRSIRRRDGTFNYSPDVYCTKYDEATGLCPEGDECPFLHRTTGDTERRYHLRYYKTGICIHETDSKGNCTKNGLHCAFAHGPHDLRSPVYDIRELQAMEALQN

B1: chr9:74905015:74905016:+_ENSMUSG00000007656_ENSMUST00000169492|mus_hu|FALSE|FALSE (ssRNA)
RNA: GGGAGUUCUACAGUCCGACGAUCUGUGUUUGAAAUAUGUGACCUUUCUUCUAACUUGUGGUCUUAAACUUCUGUUUUACAAAAUCCAAAAGGUAAAUACAGAAGAAAUCAAUACAAUAGAGAUUAUAUUAAAUAAGAGUAACACAACAGAGGAUUGAGCAUCA
B2: chr22:32879901:32879902:+_ENSG00000100225_ENST00000397426|hu_mus|hu_hu_hu_mus_False|8_18 (ssRNA)
RNA: GGGAGUUCUACAGUCCGACGAUCCUCUUCCAUACUCAUGGCAUCCUGAAUUGACUCAGCUUCAACAUUUUGACUAGGCCCUUCCAUACUGUCAUCAGUCCAGGCAUCAAAUGGGGUUGCCUGUCCUUGGAAUGAAUCAGUCCCCAACAGAGGAUUGAGCAUCA
B3: chr6:50805741:50805742:+_ENSG00000008196_ENST00000393655|hu_hu|FALSE|FALSE (ssRNA)
RNA: GGGAGUUCUACAGUCCGACGAUCCAGGGAGGUGAGUAACGUGACAUUUGCUGCUUUGCGCCUGCCCGCGGGUAAAUUCAAACCGAUUUUUUCUAGCCUUUCUCGCAAAGAUCUCCCCCCAUUUUUCGAUUUGGCUCUUCUGAGCAACAGAGGAUUGAGCAUCA
B4: chr7:99593380:99593381:+_ENSMUSG00000052572_ENSMUST00000098308|mus_hu|FALSE|FALSE (ssRNA)
RNA: GGGAGUUCUACAGUCCGACGAUCGGUGAGGAGGCUCUCAUCUCAUCUCUUGGGCAGAAAGCCCGUCAGAGGUUCAUCCCUACACCUGGCACUUUGAGCAAACCAAAGCCUUCCUUCAUACUGCAAUGUCUUUUCUGUCCCACCCAACAGAGGAUUGAGCAUCA
B5: 73047273_73096420_338_5pUTR_ENSG00000163605_ENST00000295862|human|control|control (ssRNA)
RNA: GGGAGUUCUACAGUCCGACGAUCGGCUCAGGAGCUGAAGUUCUGAAAUCAUCCAUCACUUUCUCCAGUUUGAAAAUAAAAUAGCCUUUAAAUUGGGACCACUGAAUCAUUGUUUCUCCAGUCUUGGCUACAUGACAAAGAAACCAACAGAGGAUUGAGCAUCA
B6: chr3:179287964:179287965:+_ENSG00000136518_ENST00000429709|hu_hu|hu_hu_hu_mus_True|28_38 (ssRNA)
RNA: GGGAGUUCUACAGUCCGACGAUCCUUGAGUGGUGAGAUGGCCUCCAUGUUCUCCCUGGGCACGCGGAGGGCAUUGGUGUCUAUGUAGUAGGUGGGCCCGCCUUGUUUGCCUUUAUCACCAUCAAUCUCCAUCAUUGUACUUCCCAACAGAGGAUUGAGCAUCA
B7: chr9:35286173:35286174:+_ENSMUSG00000038119_ENSMUST00000042842|mus_hu|FALSE|FALSE (ssRNA)
RNA: GGGAGUUCUACAGUCCGACGAUCAGUGUUAUUGUUACUUGAUGGAAUGUACGUCCACUUUAGCAUGAUCUGAGUAUCGCUGACAGCCUCUGUGUAUGCAAUGUGAGGUCCAGUUAUUGGACGGCUGGAAAAGCGAUUGGGGAACAACAGAGGAUUGAGCAUCA
B8: chr1:39494564:39494565:+_ENSG00000168653_ENST00000372967|hu_hu|hu_hu_hu_mus_True|28_68 (ssRNA)
RNA: GGGAGUUCUACAGUCCGACGAUCAUGCAUUCGCCUCAUCGUUUUGUACCGAAGCAAGCACUCUUCGAAAUCAUCAUACUCUAUCUUGCACUCCUUUUUCGCCCGGGUAUAACCGAUCCCGUGUGCACACUCUAUCCACUCUUUCAACAGAGGAUUGAGCAUCA
B9: 3369786_3369906_1343_3pUTR_ENSMUSG00000025899_ENSMUST00000053407|mouse|control|control (ssRNA)
RNA: GGGAGUUCUACAGUCCGACGAUCAGUCCUUGUUGAUGCCAAGGUAUUUUCCAUUUCCACAUCCGAUAUCUGCCACUAUGGAACCACUUGGCAAAGCUUUCAGGAACUCUACUAUGCGUGGCCAUGGGCUAUGUCUUGUGCUGCCAACAGAGGAUUGAGCAUCA
B10: chr7:141450121:141450122:+_ENSG00000106028_ENST00000265304|hu_mus|hu_hu_hu_mus_True|68_88 (ssRNA)
RNA: GGGAGUUCUACAGUCCGACGAUCUCAUCCGUUCUAUGCCUUUUCUUUCGUCUGGUCACUCAGAAAUAUAAUAUUAUCAGCUAUGAUUGUUGUUGCUUGCCGCCUCACAUUGUUUUUAUCCAUGUACUCGCCAUAGUCCACUUUCAACAGAGGAUUGAGCAUCA
B11: 139369022_139369142_3059_CDS_ENSG00000148396_ENST00000313050|human|control|control (ssRNA)
RNA: GGGAGUUCUACAGUCCGACGAUCGUCAGAAUGGGACGGGUUGUACACGUUUACAGGAUUUUCCAAAGUCCUGCUUAAGGUAAAGUCUAGGGCUCCGUAAGUGUCUUCCUGAUGACUGGAAUGGUUUGCCUUAUUACCAUCAGGCAACAGAGGAUUGAGCAUCA
B12: chr1:109605286:109605287:-_ENSG00000197780_ENST00000461096|hu_mus|hu_hu_hu_mus_True|8_108 (ssRNA)
RNA: GGGAGUUCUACAGUCCGACGAUCAAGAACAAUAACAACAUUCAGUAACCUCUUUAAAUGCAAUUAUCCUUAUUAUAAGCUAAGCAGAAUAAUAAUUUAAUACCGUAAGUGAACUACACACAAAGCCGUGUAUUCAGAAAUGGUCAACAGAGGAUUGAGCAUCA
B13: 25140584_25140782_2291_CDS_ENSMUSG00000026965_ENSMUST00000028341|mouse|control|control (ssRNA)
RNA: GGGAGUUCUACAGUCCGACGAUCUGCCCAGAAGAGCAGUAGCUCCUCUUCCUUCUGGUCAGCCUGGGAGGCCAUGCCUGAGUCACUCUCAUCAUCACUGUCAAUCAGCACCAUGUUGUCCCUAUCCUGAGGCCGCUCUUCCUCCAACAGAGGAUUGAGCAUCA
B14: chr15:23003119:23003120:+_ENSG00000068793_ENST00000560848|hu_mus|FALSE|FALSE (ssRNA)
RNA: GGGAGUUCUACAGUCCGACGAUCUUAUAAAGUUAAGCUUUCAGAUCAAAAGUAGGUUCAGACAUAAUGGAAAAUAGCCCCUAAAAAUUUCAAUAUAGUUUACAUAAAGACAAACAUGCCAUCAGUUACUGGGAUGCUGUGAGCCAACAGAGGAUUGAGCAUCA
B15: chr11:60965468:60965469:-_ENSMUSG00000042506_ENSMUST00000041683|mus_mus|motif|central (ssRNA)
RNA: GGGAGUUCUACAGUCCGACGAUCCUAACCACAGUACAAUCAUUGGAUUUUUUUUCCCUCACGAUUUUUUAUUUCAAAGCGGUAAUAAAUGAAACAAACCACUUGUCAAAAAGAACAAUGAUUUUACACAAGGAAAAGCAUACACAACAGAGGAUUGAGCAUCA
B16: chr17:87833181:87833182:-_ENSMUSG00000036438_ENSMUST00000040440|perfect_dup|motif|central (ssRNA)
RNA: GGGAGUUCUACAGUCCGACGAUCCGGGCUUAGAUAUAGCCAGAGUAAGCCACAUGCAACAUGUUACUUCAUCAAUUUUCGGAAAUAAGGUUUAAGGACAAUGACAGUAAGAUAAGGGAAGAAAACAUGGAGGAAUGAAGUCCUCAACAGAGGAUUGAGCAUCA
B17: chr18:52893488:52893489:-_ENSG00000196628_ENST00000354452|hu_hu|hu_hu_hu_mus_True|8_18 (ssRNA)
RNA: GGGAGUUCUACAGUCCGACGAUCUAUUUAGACCAUUUCCGCGGAGUUAUGGCAUUUACUCAGUGCUGAUAGGUGGAAAAACUACUUCAACAGGGAUUUUUUUUUUCCUUAAUACAUGCCAAGAAUUGUGUGGCUGUAAAACAGCAACAGAGGAUUGAGCAUCA
B18: 137534387_137536831_709_CDS_ENSG00000094880_ENST00000394886|human|control|control (ssRNA)
RNA: GGGAGUUCUACAGUCCGACGAUCCUCCUCUAUCAACUGCAACUCUGUGUAUAUAUGAGCCAGAAAAAACUCUUUCAUCCAGGUGUCUGGCAAAGACAGGAACUUCAGCAUCUCUUUGUCUGUGAUCAGGUUACAGAGUUCUAACAACAGAGGAUUGAGCAUCA
B19: chr16:94651144:94651145:+_ENSMUSG00000040785_ENSMUST00000117648|mus_hu|mus_mus_mus_hu_True|68_108 (ssRNA)
RNA: GGGAGUUCUACAGUCCGACGAUCAUUCUCUUGGAUCAAGUGGCGAAUAACAUAGUCCACUGCUUCAUGGACAAAAUUUCUGCUAGAAAAACAGGUUGUAUAGUCUUCUGUGCUCAAAACUUUCCAAGAAAGCAAUUCUUUGAGCAACAGAGGAUUGAGCAUCA
B20: chr14:89307221:89307222:+_ENSG00000165533_ENST00000346301|hu_mus|hu_hu_hu_mus_False|58_98 (ssRNA)
RNA: GGGAGUUCUACAGUCCGACGAUCUCCUGUUUGGUUAGUUCCAGGGAGCUUCAAAGAUGUGCCAGGGCGUGGGACCUGAGCUAUAGCAUUUUCAUCCAGGAUCAUUUCAGCAAUUCCUUCCUGGUCCACAUCAAUUUCAUCUAUCAACAGAGGAUUGAGCAUCA
B21: chr3:179287964:179287965:+_ENSG00000136518_ENST00000429709|hu_hu|hu_hu_hu_mus_True|88_108 (ssRNA)
RNA: B6 RNA with G27U, U30A, G36A, G48A, U102C, U105C, A114G
B22: chrX:71549400:71549401:+_ENSMUSG00000019087_ENSMUST00000019231|mus_hu|mus_mus_mus_hu_False|8_98 (ssRNA)
RNA: GGGAGUUCUACAGUCCGACGAUCGCAGUAGGAAGAGCAAACCUUUCCAGUCCAGUGCGCUGCAGGGUGGGAAAGCAACAACACGGACACCGUCCCACCCUCAACCCCCCCACUGGCACAGGGUCACAUCUGGGUCAUCAAAGACAACAGAGGAUUGAGCAUCA

Each binder was assayed against T1, UNK ZnF1-3 (assay: nsRBNS (natural sequence RNA bind-n-seq); RBNS binding buffer (assumed for nsRBNS): 25 mM Tris pH 7.5, 150 mM KCl, 3 mM MgCl2, 0.01% Triton X-100, 500 ug/ml BSA, 20 U/ml SUPERase-In, 4 C; UNK is unkempt and MSI1 is Musashi-1; names of the RNAs are library labels; protein concentration not given here; high values mean tight binding).
For B1, the binding signal was 2.28 enrichment R.
Binder B2 has a binding signal of 1 enrichment R.
B3 gave a binding signal of 1.13 enrichment R.
B4 gave a binding signal of 1.29 enrichment R.
Binder B5 has a binding signal of 1.25 enrichment R.
In the case of B6, the binding signal is reported as 0.581 enrichment R.
B7 was tested, and the binding signal was 1.04 enrichment R.
Binder B8 has a binding signal of 0.701 enrichment R.
Work on B9 yielded a binding signal of 0.678 enrichment R.
Binder B10 has a binding signal of 0.541 enrichment R.
For B11, the binding signal was 0.675 enrichment R.
Work on B12 yielded a binding signal of 0.741 enrichment R.
In the case of B13, the binding signal is reported as 1.06 enrichment R.
B14 gave a binding signal of 2.11 enrichment R.
B15 showed a binding signal of 0.852 enrichment R.
With B16 the binding signal was 2.55 enrichment R.
For B17, the binding signal was 1.05 enrichment R.
Binder B18 has a binding signal of 1.71 enrichment R.
In the case of B19, the binding signal is reported as 0.52 enrichment R.
For B20, the binding signal was 0.829 enrichment R.
Work on B21 yielded a binding signal of 0.786 enrichment R.
B22 gave a binding signal of 0.928 enrichment R.
